Reference: the supplement of paper PMC3334620
In all, about 33,000 sequences were measured (“E-score (-0.5 to 0.5)”: median about -0.0014, highest 2% from about 0.25 on). What follows is part of a selection rich in the highest values, with near analogues and random picks from the rest.

Target: T1, Cad1 (UniProt P24813)
T1 sequence: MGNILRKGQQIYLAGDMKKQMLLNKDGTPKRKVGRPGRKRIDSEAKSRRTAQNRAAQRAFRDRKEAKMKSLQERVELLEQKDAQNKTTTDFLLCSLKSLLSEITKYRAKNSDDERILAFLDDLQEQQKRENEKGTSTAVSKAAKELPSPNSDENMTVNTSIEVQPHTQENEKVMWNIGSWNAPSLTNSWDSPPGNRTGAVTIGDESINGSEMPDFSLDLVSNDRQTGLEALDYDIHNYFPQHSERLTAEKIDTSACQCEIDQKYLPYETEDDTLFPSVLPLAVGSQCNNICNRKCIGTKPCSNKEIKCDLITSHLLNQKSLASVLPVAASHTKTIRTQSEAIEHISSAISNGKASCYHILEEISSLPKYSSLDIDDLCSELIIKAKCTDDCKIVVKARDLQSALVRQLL
Assay: PBM E-score (8-mer binding enrichment) (E-score (-0.5 to 0.5)); higher = stronger / more preferred TF binding
Conditions: protein concentration: 100 nM; construct: GST-full length
Method in brief: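 Detection of bound protein used fluorescent anti-GST, with scans normalised by masliner. The proteins were GST-tagged yeast transcription factors applied at about 100-200 nM to universal all-10-mer Agilent arrays made double-stranded by primer extension. Each ungapped eight-base word, pooled with its reverse complement, was scored with an E-score from the Universal PBM Analysis Suite.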

Row | Sequence | PBM E-score
1 | ATAATACA | 0.263
2 | CAACCGTG | 0.00095
3 | CTATCGTA | -0.0798
4 | CTGCGCTA | 0.0362
5 | ACAGCTGG | 0.0155
6 | TACGCTGA | 0.275
7 | TACTAATA | 0.285
8 | ATAAATTA | 0.364
9 | AAAGCGCA | -0.0636
10 | ATATTTGG | 0.146
11 | GACATTCC | -0.0262
12 | TCGGAACA | 0.268
13 | CACTAGTA | 0.0511
14 | ACACAGCC | 0.0823
15 | AGGCTGTA | -0.0168
16 | TATAAGAA | 0.0437
17 | CATCTGGA | -0.165
18 | ATGACTAA | 0.377
19 | AGCAATCG | 0.27
20 | GTAATCCA | 0.277
21 | ACCCAAGT | -0.0625
22 | CGAAAAGA | 0.28
23 | AGTCGCGA | 0.285
24 | ACTCGACG | 0.0798
25 | ATCAATCA | 0.13
26 | CGACCTAC | -0.126

Row | Sequence | PBM E-score
27 | GAAAGTAC | -0.0278
28 | GGACAGAA | 0.0717
29 | ATGAGCCA | 0.107
30 | CTGTCAGC | 0.118
31 | ACTTCCAC | 0.00186
32 | ATTGATTG | 0.133
33 | CGCATGTC | 0.0303
34 | AGAAGGTA | 0.103
35 | GAGGTCGA | -0.153
36 | CATTACAG | 0.0228
37 | TTACATAA | 0.438
38 | ATTAGATC | 0.03
39 | TACATTAA | 0.26
40 | ACTTATAC | 0.154
41 | AGAAAGAA | 0.0147
42 | CGCGATGC | -0.0576
43 | CGCGCGCA | 0.242
44 | AAGTATGG | 0.00171
45 | CTGATTTC | 0.182
46 | CTTATTTC | 0.304
47 | CCACTGTC | -0.0971
48 | ATTAACAC | 0.275
49 | ACAAATTG | 0.202
50 | AATTTGTA | 0.196
51 | AATCTGCG | 0.00478
52 | ACGCCTCT | -0.183

Row | Sequence | PBM E-score
53 | AACGGGAA | 0.00234
54 | CTGATTTA | 0.0612
55 | AATCGATC | 0.215
56 | CAATATTA | 0.187
57 | ACTCCGTA | -0.228
58 | ATATCCCA | 0.0408
59 | AACGCGCA | 0.189
60 | AACAATAT | 0.338
61 | ATCGTGCC | 0.102
62 | AAATATGT | 0.277
63 | ATACTAAA | 0.231
64 | GACAGCGC | 0.14
65 | CAACGAAA | 0.162
66 | GGCATGCC | 0.00621
67 | AGACATAA | 0.0308
68 | GCTTATCA | 0.0614
69 | ACATGACA | 0.159
70 | GGACGTTA | 0.0449
71 | GCTACTAA | 0.0213
72 | CGGACGAA | 0.274
73 | CAGCGGTC | -0.229
74 | CTGTCCGA | 0.189
75 | ACAGCGCC | -0.0091
76 | ACAAATAA | 0.206
77 | ATTCGCGC | 0.17
78 | AGAGTGCT | 0.0363

Row | Sequence | PBM E-score
79 | CTCCCGCC | -0.163
80 | CATAGTAA | 0.141
81 | CTCGCTCA | 0.138
82 | GAATAATA | 0.221
83 | TAATATGA | 0.133
84 | AAGAGCCA | 0.0145
85 | TATGTGGA | 0.146
86 | AGTACGCA | -0.129
87 | ATATATAC | 0.317
88 | GATACCCA | 0.122
89 | ATTGCCTG | 0.0283
90 | CATAATTA | 0.279
91 | ATTGCTAA | 0.256
92 | CATGCGCG | 0.202
93 | CACTTCCC | -0.118
94 | AGCTTACC | -0.0175
95 | CATATTAC | 0.225
96 | ATTACAGA | 0.152
97 | ACTCGAGA | -0.0156
98 | ACTCTCGA | 0.141
99 | CTGTCGGC | -0.107
100 | ACACCAAA | 0.254
101 | AAATTAGG | 0.13
102 | AATAATCA | 0.218
103 | ACCGCGGA | 0.207
104 | AATTGGTC | 0.0715
